Measured values: PubChem BioAssay (NCI)
Compounds without any hit were thinned out: in the full panel of roughly 83,000, 20% have a hit.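 The endpoint reported here, percent growth, reads 100 for growth as untreated, 0 for no net growth and -100 for all cells dead.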 A number with no mark means an inactive call. Active and inactive are the calls of the source. How the source made its calls: active means growth percent below 10; inactive means the rest.

Experiments:
Experiment in all cases: NCI-60 one-dose screen, 48 h (100 = growth as untreated, 0 = no growth, -100 = all killed)
Settings in all cases: 10 µM unless noted
[1] = test system: SK-MEL-2 melanoma
[2] = test system: EKVX NSCLC
[3] = test system: SN12C renal
[4] = test system: UO-31 renal
[5] = test system: TK-10 renal
[6] = test system: ACHN renal
[7] = test system: CAKI-1 renal
[8] = test system: A498 renal
[9] = test system: CCRF-CEM leukemia
[10] = test system: RPMI-8226 leukemia
[11] = test system: OVCAR-8 ovarian
[12] = test system: OVCAR-5 ovarian
[13] = test system: OVCAR-4 ovarian
[14] = test system: SK-OV-3 ovarian
[15] = test system: IGROV1 ovarian
[16] = test system: OVCAR-3 ovarian
[17] = test system: HS 578T breast
[18] = test system: NCI/ADR-RES ovarian
[19] = test system: MOLT-4 leukemia
[20] = test system: SR leukemia

Row | Compound | growth [1] | growth [2] | growth [3] | growth [4] | growth [5] | growth [6] | growth [7] | growth [8] | growth [9] | growth [10] | growth [11] | growth [12] | growth [13] | growth [14] | growth [15] | growth [16] | growth [17] | growth [18] | growth [19] | growth [20]
1 | O=c1[nH]c2c(s1)CCCC2CN1CCCCC1 (stereo not drawn) | 97.2% | 105% | 103% | 89.3% | 93% | 97.6% | 99% | 95.8% | 109% | 103% | 113% | 89.2% | 113% | 86.6% | 120% | 111% | 105% | 99% | – | –
2 | O=C(N/N=C/c1ccc(O)c(O)c1)c1sc2ccccc2c1Cl | -13.4% (active) | 98.3% | 77.1% | 61% | 109% | 62.9% | 84.7% | 71.4% | 14.1% | 16.6% | 90.4% | – | – | 75.7% | 64.1% | 96.9% | 84.4% | 83.7% | 43.7% | –
3 | Cn1c(=O)c2[nH]c(CCCc3nc4c([nH]3)c(=O)n(C)c(=O)n4C)nc2n(C)c1=O | 109% | 113% | 103% | 102% | 118% | 103% | 108% | 142% | 124% | 107% | 90.4% | 122% | 118% | – | – | 128% | 116% | 109% | – | 129%
4 | CSc1nnc2c(=O)n(C)c(=O)n(C)c2n1 | -28.8% (active) | 111% | 96.1% | 88.9% | 99.9% | 98% | 110% | 88.7% | 88.3% | 75.8% | 106% | 100% | 105% | 103% | 101% | 144% | 86.6% | 101% | 106% | –
5 | COc1ccc(C(O)c2cc3c(N)c(C(=O)Nc4ccccc4)sc3nc2C)cc1 (stereo not drawn) | 9.47% (active) | 26% | 21.5% | 19.1% | 44.2% | 25.7% | 15.1% | -20.8% (active) | 4.7% (active) | 5.81% (active) | 8.92% (active) | 27.1% | 42.6% | -9.84% (active) | 12.6% | -16.7% (active) | 3.96% (active) | 13.7% | – | -15.3% (active)
6 | O=S(=O)(NCCNc1nccc(-c2c(-c3ccc(F)c(O)c3)nc3sccn23)n1)c1ccccc1 | 12.7% | 101% | 64.1% | 49.9% | 138% | 57.5% | 54.6% | 109% | 37.2% | 41% | 67.6% | 115% | 92.8% | 85.9% | 68.9% | 81.6% | 82.1% | 106% | – | 35.8%
7 | COc1ccc(-c2cnnc3c(-c4cccc(C(F)(F)F)c4)cnn23)cc1 | 54.6% | 30.6% | 49.8% | 57.6% | 21% | 14.9% | -31.8% (active) | 78.6% | 61.2% | 45.8% | 19.6% | 81% | 35.7% | 15.1% | 64.1% | 26.4% | 20.1% | 60.5% | 89.2% | –
8 | Cc1c(C2=CCCCC2)c2ccccn2c1C(=O)c1cccc(S(=O)(=O)N2CCOCC2)c1 | 91.8% | 68.7% | 99.8% | 56.8% | 71.5% | 93.4% | 59.6% | 116% | 81.5% | 46.9% | 94.9% | 106% | 52.2% | 92.6% | 75.7% | 73% | 75.8% | 60.5% | 82.6% | –
9 | NS(=O)(=O)c1cccc(NC(=O)C(=O)C2C(=O)Nc3ccccc32)c1 (stereo not drawn) | 113% | 76% | 99.5% | 67.2% | 129% | 90.4% | -3.03% (active) | 120% | 69.7% | 47.7% | 106% | – | 102% | 106% | 76.4% | 96.6% | 101% | 97.5% | 100% | –
10 | Cc1ccccc1CNc1ccc(N2CCOCC2)cc1 | 102% | 104% | 96.3% | 107% | 95.3% | 108% | 99.1% | – | 112% | 110% | 96.3% | 103% | 87.7% | 131% | 108% | 101% | 108% | – | 101% | 86.3%
11 | CCNC(=S)NNC(=O)c1cc2ccc1CCc1ccc(cc1)CC2 | 102% | 94.4% | 95.3% | 83.7% | 103% | 107% | 94.9% | – | 107% | 102% | 102% | 96.2% | 106% | 123% | 103% | 98.6% | 102% | 101% | 102% | 101%
12 | COc1ccc(Nn2c(SCC(=O)Nc3nc(-c4ccc(Cl)cc4)cs3)nc(C)c2C)cc1 | 90.5% | 41.9% | 67.2% | 39.4% | 68.5% | 52% | 34.4% | 69.5% | – | 35.7% | 43.9% | 111% | 37% | 77.8% | 70.9% | 60.7% | 86.1% | 23.1% | 36.1% | 40.3%
13 | COc1cc(-c2cc(=O)oc3cc(O)ccc23)cc(OC)c1OC | 101% | 89.8% | 79% | 72.2% | 110% | 89.3% | 74% | 101% | – | 41.8% | 84.9% | 103% | 73% | 135% | 94% | 88.4% | 88.5% | 88.3% | 92.9% | 97.6%
14 | COC(=O)C1=C(C(=O)ONCCN(C)C)C2C=CC1(C(Cc1ccccc1)Nc1ccc(F)cc1)O2 (stereo not drawn) | 97% | 102% | 87% | 81% | 65.4% | -18.8% (active) | 88% | – | 2.02% (active) | 71.2% | 97.7% | 100% | 94.5% | 104% | 92.4% | 39.9% | 125% | – | 30.6% | 10.7%
15 | COc1ccc(-c2nc3sccn3c2/C=C/C(=O)c2cc(OC)c(OC)c(OC)c2)cc1 | 43.9% | 60% | 62.5% | 17.6% | 82.7% | 55.7% | 42.4% | 84.9% | – | -39.1% (active) | 49.9% | 103% | 54.7% | 68.5% | – | 53.7% | 71.1% | 47.5% | 29.8% | 55.4%
16 | O=C1Nc2c(ccc(Cl)c2Cl)/C1=C/c1ccc(O)cc1 | 108% | 62.1% | 97.4% | 61.8% | 101% | 87.6% | 59.7% | 115% | – | 78.6% | 92.3% | 90.6% | 72.9% | 86.4% | 42.6% | 92.9% | 89% | 96.6% | 77.3% | 42%
17 | CCN1C(=O)/C(=c2\sc3n(c2=O)NC2C(N=3)N(CC)C(=O)N2CC)c2ccccc21 (stereo not drawn) | 65.8% | 60.4% | 43.8% | 48.9% | 83.3% | 49.3% | 42.1% | -17.8% (active) | – | 64.9% | 46.5% | 53.8% | 46% | 70.2% | 41.6% | -12.7% (active) | 37% | 12.1% | 58.9% | 22.7%
18 | C=C(C)[C@H]1CC/C(C)=C/CC[C@]2(C)O[C@H]2CC/C(COC(=O)[C@@H](OC(C)=O)[C@H](NC(=O)c2ccccc2)c2ccccc2)=C\[C@@H]1O | 119% | 84.7% | 93.8% | 79.4% | 99.7% | 116% | 89.6% | 92.8% | – | 54.8% | 93.9% | 106% | 85.7% | 94.1% | – | 104% | 91% | 88.1% | 98.2% | 51.2%
19 | CCNC(=O)c1[nH]cc(-c2ccc(OC)cc2)c1-c1cc(OC)c(OC)c(OC)c1 | 67.5% | 62.4% | 60.5% | 30.7% | 83.9% | 35.8% | 29.4% | -14% (active) | – | 38% | 66.3% | 74.6% | 45.7% | 57.7% | 47.4% | 2.53% (active) | 45.3% | 19.8% | 92% | 19.5%
20 | CN1C(=O)N(C)[C@H]2NC(NN)=N[C@H]21 | 108% | 99.1% | 99.8% | 93.5% | 97.4% | 104% | 89.2% | 97.9% | – | 118% | – | 98.8% | 103% | 121% | 98.9% | 109% | 95.2% | 105% | 101% | 100%
21 | COc1cc(/C=C/C(=O)c2c(C)oc3nc[nH]c(=O)c23)ccc1O | 109% | 97.9% | 97.2% | 84.3% | 135% | 101% | 87.1% | 94.8% | – | 122% | 103% | 96.5% | 101% | 103% | 100% | 108% | 93% | 101% | 104% | 126%
